# Source: PubChem BioAssay (National Center for Advancing Translational Sciences (NCATS))
# JMJD2E inh – qHTS Assay for Inhibitors of Human Jumonji Domain Containing 2E (JMJD2E); Potency, µM (top dose mostly 57.1 µM), usual class: inhibitors; Lysine-specific demethylase 4E (Homo sapiens), B2RXH2; actives 1.6% (n = 230,000); JMJD2E catalytic domain, FDH-coupled NADH fluorescence (FDH is formaldehyde dehydrogenase); further: nearly all actives have a fitted effect of over 50% in size
# Target sequence (B2RXH2 1-337 limits assumed): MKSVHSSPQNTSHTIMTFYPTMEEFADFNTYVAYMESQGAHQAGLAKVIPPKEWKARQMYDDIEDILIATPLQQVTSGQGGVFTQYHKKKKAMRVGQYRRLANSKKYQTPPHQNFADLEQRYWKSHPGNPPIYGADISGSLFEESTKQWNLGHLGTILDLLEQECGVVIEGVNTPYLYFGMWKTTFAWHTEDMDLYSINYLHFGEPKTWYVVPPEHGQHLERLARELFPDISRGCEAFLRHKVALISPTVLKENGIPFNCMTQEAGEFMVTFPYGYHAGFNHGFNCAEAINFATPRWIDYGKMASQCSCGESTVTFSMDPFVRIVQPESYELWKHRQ
# ALDH1A1 inh-1 – qHTS Assay for Inhibitors of Aldehyde Dehydrogenase 1 (ALDH1A1). Aldehyde dehydrogenase 1A1 (Homo sapiens), P00352. Purified ALDH1A1, NADH fluorescence, propionaldehyde substrate. Potency, µM (top dose mostly 75.3 µM), actives largely listed as inhibitors. actives 7.3% (n = 220,000). AID 1030, 2008
# HPGD inh – qHTS Assay for Inhibitors of HPGD (15-Hydroxyprostaglandin Dehydrogenase). 15-hydroxyprostaglandin dehydrogenase [NAD(+)] (Homo sapiens), P15428. purified HPGD, NADH fluorescence kinetic, PGE2 substrate. Potency, µM, usual class: inhibitors. actives 4.3% (n = 150,000). AID 894, 2007
# Target sequence (P15428 whole entry, looked up): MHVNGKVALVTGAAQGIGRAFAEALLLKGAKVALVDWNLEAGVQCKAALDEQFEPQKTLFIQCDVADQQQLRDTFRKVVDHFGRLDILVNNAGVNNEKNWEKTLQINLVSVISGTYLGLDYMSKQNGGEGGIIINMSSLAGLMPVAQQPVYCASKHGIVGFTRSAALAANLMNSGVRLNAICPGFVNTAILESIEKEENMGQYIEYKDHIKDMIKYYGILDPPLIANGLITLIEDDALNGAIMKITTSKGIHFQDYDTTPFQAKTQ
#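 20 nM HPGD preincubated 15 min at room temperature with compound in 50 mM Tris-HCl pH 8, 0.01% Tween 20. Started with 1 mM NAD+ and 30 uM prostaglandin E2; NADH fluorescence (360/450 nm) read 5 times over 30-s intervals, last minus first.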
# LMNA splice mod – qHTS Assay for Modulators of Lamin A Splicing. actives 0.01% (n = 200,000). Potency, µM (titrated, usually from 46.1 µM), most hits filed as inhibitors. AID 1487, 2009. HeLa LMNA splicing GFP/RFP minigene ratio, 48 h; active means well fitted inhibition curve with a large enough effect in the signal ratio, with a control signal flat, not every such curve was filed as active; inconclusive means small, poorly fitted or top-dose-only effect, or effect the other way, or a change in a side signal; the % refers to the signal ratio
#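 S3 HeLa stable clones carrying a lamin A-EGFP splicing minigene plus DsRed2 were seeded at 600 cells/well in Opti-MEM with 2% FBS, pin-dosed and incubated 48 h at 37°C. Acumen cytometry (488 nm) gave the GFP/RFP total-intensity ratio.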
# HTT aggregate – qHTS Multiplex Assay to Identify Dual Action Probes in a Cell Model of Huntington: Aggregate Formation (GFP) | PC12 HttQ103-GFP aggregates, Acumen cytometry, 40 h | Potency, µM (highest dose often 46.1 µM), most hits filed as inhibitors | actives 1.1% (n = 220,000) | AID 1688, 2009; active means well fitted curve in the direction sought with a large enough effect; inconclusive means small, poorly fitted or top-dose-only effect, or another doubt; inactive means no such curve, though single readings can be large; an effect the other way counts as inactive or inconclusive; further: nearly all actives have a fitted effect of over 60% in size
#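 Ecdysone-promoter PC12 model expressing HTT exon 1 Q103 fused to GFP, induced by tebufenozide at 100 nM final. Compounds titrated; aggregates sized 1–25 µm scored on a 488 nm laser cytometer.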
# HTT cytoprotect – qHTS Multiplex Assay to Identify Dual Action Probes in a Cell Model of Huntington: Cytoprotection (ATP) | PC12 HTT-Q103 induced, cytoprotection, ATP luminescence, 40 h | Potency, µM (titrated, usually from 56.4 µM), usual class: activators | actives 0.14% (n = 230,000) | AID 1471, 2008; active means well fitted curve in the direction sought with a large enough effect; inconclusive means small, poorly fitted or top-dose-only effect, or another doubt; inactive means no such curve, though single readings can be large; an effect the other way counts as inactive or inconclusive; further: nearly all actives have a fitted effect of over 45% in size
#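 ATP quantification (ATPlite) reports survival of PC12 cells in which tebufenozide, 100 nM final, switches on Htt exon 1 with 103 glutamines linked to GFP; compounds are titrated.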
# HPGD inh conf – Confirmation qHTS Assay for Inhibitors of HPGD (15-Hydroxyprostaglandin Dehydrogenase); shares compounds with HPGD inh; recombinant HPGD, NADH fluorescence, PGE2 substrate; Potency, µM (top dose mostly 57.1 µM), usual class: inhibitors; actives 90% (n = 90); AID 2429, 2010; calls by dose curve
# ALDH1A1 inh-2 – Inhibitors of Aldehyde Dehydrogenase 1 (ALDH1A1): Followup Confirmation and Counterscreen; purified ALDH1A1, NADH fluorescence, propionaldehyde/NAD+; AID 493210, 2011; Potency, µM (highest dose often 57.1 µM), actives largely listed as inhibitors; actives 90% (n = 90); shares compounds with ALDH1A1 inh-1; calls by dose curve
# Numbers stand for hits; - = inactive; ? = inconclusive; . = no result shown; [ ] = dose if it differs, or a comment. The list is not random: actives were taken first. Their share in the collection is about 9.2%. Unless noted, the call rests on the fitted dose curve; in most records, active means well fitted inhibition curve with a large enough effect (not every such curve was filed as active); inconclusive means small, poorly fitted or top-dose-only effect, or another doubt; inactive means no such curve, though single readings can be large or run the other way.
SMILES,JMJD2E inh,ALDH1A1 inh-1,HPGD inh,LMNA splice mod,HTT aggregate,HTT cytoprotect,others
CC(C)(C)c1ccc(O)c(C[N+](C)(C)C)c1,.,-[13.5 µM],-,.,.,-[10 µM],
Cc1[nH]c2ccccc2c1/C=N/O,-,-,12.6µM,-,-,-[0.074 µM],
Cc1ncc([N+](=O)[O-])n1CCN=[N+]=[N-],.,-[13.5 µM],-,.,.,-[10 µM],
COc1cc(/C=C2\C(=O)NC(=O)N(c3ccccc3)C2=O)cc(OC)c1OC,-,12.6µM,?,-,-,-,
COc1ccc(O)c(C(C)(C)C)c1,-,-,-,.,-,-,
CC(C)(C)c1ccccc1O,.,31.6µM,-,.,.,-,
c1ccoc1,.,-,-,.,.,-,
O=C1C=CC(=O)c2c1ccc1c2ccc2ccccc21,-,0.316µM,11.2µM,?,.,-,ALDH1A1 inh-2=0.316µM
Cc1cccc(N2C(=O)NC(=O)/C(=C\c3cc(C)n(-c4sc5c(c4C#N)CCCC5)c3C)C2=O)c1C,-,0.251µM,3.98µM,-,5.01µM,-[10 µM],
O=P1(NC2CCCC2)COc2ccccc2OC1,-,-,0.0708µM,-,-,-[10 µM],HPGD inh conf=0.159µM
COc1ccccc1C1=NCc2nnc(C)n2-c2ccc(Cl)cc21,-,-,28.2µM,-,-,-[0.074 µM],
COc1c2ccoc2cc2oc(=O)ccc12,?,20µM,-,.,.,-[1.9 µM],
Cc1ccc(N2C(=O)NC(=O)/C(=C/c3cnn(-c4ccc(C)cc4)c3)C2=O)cc1,-,2.51µM,?,-,-,.,
N[C@@H](CP(=O)(O)O)C(=O)O,.,-[13.5 µM],-,.,.,-[10 µM],
Cc1c(C=O)c2ccccc2n1Cc1ccc(F)cc1,-,-,.,?,.,.,
C[C@@H]1Cc2cc3c(cc2C(c2ccc(N)cc2)=NN1)OCO3,.,.,.,.,.,-[1.9 µM],
COc1ccc(C2=NCc3nnc(C)n3-c3ccc(Cl)cc32)cc1Cl,-,?,-,?,-,-[1.9 µM],
CN(C)C(Cc1ccccc1)C(=O)c1ccc(-c2ccccc2)cc1 (stereo unspecified),-,?,-,-,-,-,
O=C(OCCCCN1C(=O)c2ccccc2C1=O)c1ccc(Br)o1,-,?,15.8µM,?,-,-[10 µM],
CC(C)CCCC(C)C1CCC2C3=CC[C@@H]4CC(O)CC[C@@]4(C)C3CC[C@]21C (stereo partly specified),-,?,-,-,.,.,
C[N+]1(C)CCc2cc3c(cc2[C@@H]1[C@@H]1OC(=O)c2c1ccc1c2OCO1)OCO3,.,.,.,.,.,-[1.9 µM],
CCN1C[C@]2(C)CC[C@H](OC)[C@@]34[C@H]1C1(OCO[C@@]15C[C@H](OC)C1C[C@]3(O)C5[C@H]1OC)[C@@H](O)[C@H]24,-,-,-,.,.,-,
CCc1ccccc1N1C(=O)/C(=C/c2ccc(N3CCN(C)CC3)o2)C(=O)NC1=S,-,?,-,?,?,.,
COc1cc2c(cc1OC)-c1c(OC)c(OC)c(OC)c3ccnc(c13)C2=O,-,-,?,?,11.2µM,.,
C[C@@H](N)[C@@H](O)c1ccc(O)c(O)c1,.,-,.,?,-,-,
SMILES,JMJD2E inh,ALDH1A1 inh-1,HPGD inh,LMNA splice mod,HTT aggregate,HTT cytoprotect,others
Cc1cccc(C)c1N,.,-,-,.,.,-,
Cc1ccc(N2C(=O)NC(=O)/C(=C\c3cccn3C(C)(C)C)C2=O)cc1,-,0.562µM,.,-,-,-,
CCc1ccccc1N1C(=O)NC(=O)/C(=C\c2cc(C)n(C)c2C)C1=O,-,-,-,-,?,-[10 µM],
O=c1ccc2cc(O[C@@H]3O[C@@H](CO)[C@@H](O)[C@@H](O)[C@H]3O)c(O)cc2o1,.,.,.,.,.,-,
O=P1(NCc2ccco2)COc2ccccc2OC1,-,-,1µM,-,-,-,HPGD inh conf=1µM
O=C(Cc1ccccc1)N1CCN(Cc2c[nH]c3ccccc23)CC1,-,25.1µM,-,?,12.6µM,-[10 µM],
CC(=O)Nc1ccc(N=Cc2c(O)n(Cc3ccco3)c(=O)[nH]c2=O)cc1,?,9.46µM,.,?,-[9.22 µM],-[10 µM],
Cc1ccccc1C(O)(Cc1ccccc1)C1CN2CCC1CC2 (stereo unspecified),-,-,-,-,-[9.22 µM],3.16µM,
COc1cc(/C=C2/C(=O)NC(=O)N(c3ccc(C)cc3)C2=O)cc(OC)c1OC,?,.,.,.,-[9.22 µM],?,
CC1CN=C(Nc2ccc(N(C)C)cc2)S1 (stereo unspecified),-,-,.,-,-,-,
O=CN1CCCCC1C1CC[C@H]2CCCCN2C1 (stereo partly specified),-,-,-,.,.,-[1.9 µM],
CN(C)c1ccc(C=C2C(=O)NC(=S)NC2=O)cc1[N+](=O)[O-],?,11.2µM,.,-,-,-,
O=[N+]([O-])c1ccccc1CNCCc1ccc(F)cc1,?,?,-,-,-,-,
O=Cc1cn(Cc2ccccc2[N+](=O)[O-])c2ccccc12,-,1.26µM,-,?,14.1µM,.,
Cc1ccc(NC(=O)OC(C)CNC(=O)Oc2cccc(C)c2)cc1 (stereo unspecified),-,20µM,.,-,-,-,
Oc1cc(Cl)cc(Cl)c1,.,-,-,.,.,-,
O=Cc1cn(Cc2ccc([N+](=O)[O-])cc2)c2ccccc12,-,2.24µM,-,?,-,-[10 µM],
